Screens as filed in PubChem.
An excerpt weighted towards active compounds, which were near 12% of everything screened.
Sfp inh – inhibitors of Bacillus subtilis Sfp phosphopantetheinyl transferase; Q9F4F7; Biochemical Sfp PPTase activity, qHTS; Potency, µM, inactives show largest response in the series, negative = inhibition, usual class: inhibitors; actives 3.5% (n = 310,000);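 note: the enzyme is Sfp with the accession as filed and its product quenches rhodamine fluorescence; 0% = enzyme reaction without inhibitor and -100% = no enzyme wells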
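After 15 min at room temperature with compound, 15 nM Sfp received 5 uM rhodamine-CoA plus 12.5 uM BHQ-2-ybbR (50 mM Hepes pH 7.6, 10 mM MgCl2). Rate came from the fluorescence difference over 30 min, ex 525/em 598 nm.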
HP1b chromo inh – blocks HP1-beta chromodomain binding to methylated histone tails; AlphaScreen HP1-beta / biotin-H3K9me3 peptide binding; Potency, µM (highest dose often 114 µM), without a hit: at the top dose activity change, negative = inhibition, most hits filed as inhibitors; actives 0.56% (n = 390,000); AID 540317; note: nearly all actives have a fitted effect of over 70% in size
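Compound inhibition of the preformed complex between 50 nM HP1-beta and 50 nM biotinylated H3K9me3 peptide was read by AlphaScreen. Buffer was PBS pH 7.4 with 0.01% Tween-20. Incubations ran 30 min at room temperature, with 10 ug/mL donor/acceptor beads.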
BAZ2B inh – inhibitors of human BAZ2B bromodomain; AID 504333; AlphaScreen BAZ2B-H3K14Ac peptide displacement; Q9UIF8; Potency, µM (highest dose often 114 µM), for inactives: top-dose activity change, negative = inhibition, actives largely listed as inhibitors; actives 4.4% (n = 360,000); note: % is set by controls: 0 for no effect and ±100 for the full control effect; nearly all actives have a fitted effect of over 60% in size
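Inhibition is scored as reduced AlphaScreen emission. The BAZ2B/b-H3(5-23)K14Ac complex (50 nM each) in PBS pH 7.4, 0.01% Tween-20 meets compound (up to 110 uM) for 30 min at RT before bead addition.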
JMJD2A Tudor – blocks the human JMJD2A Tudor domain; AlphaScreen JMJD2A-Tudor / H3K4me3 peptide binding; O75164; AID 504339; actives 4.4% (n = 390,000); Potency, µM (highest dose often 114 µM), for the others: at the highest dose activity change, negative = inhibition, usual class: inhibitors; note: % is set by controls: 0 for no effect and ±100 for the full control effect; nearly all actives have a fitted effect of over 50% in size
G9a inh – blocks human histone lysine methyltransferase G9a; G9a H3K9 monomethylation, AlphaScreen, 2 h; Potency, µM (highest dose often 102 µM), for the others: at the top dose activity, negative = inhibition, most hits filed as inhibitors; actives 8.8% (n = 350,000); AID 504332; note: % is set by controls: 0 for no effect and ±100 for the full control effect; nearly all actives have a fitted effect of over 75% in size
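G9a (20 nM) preincubated 15 min RT with compounds, then 500 nM biotinylated H3K9 peptide and 20 uM SAM added; 2 h RT reaction. Monomethyl-H3K9 product detected by AlphaScreen with anti-H3K9me1 antibody, streptavidin donor and anti-rabbit IgG acceptor beads.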
L3MBTL1 block – blocks human L3MBTL1; Q9Y468; AlphaScreen L3MBTL1–H3K9me1 peptide binding; Potency, µM (titrated, usually from 57.1 µM), for inactives: at the top dose activity, negative = inhibition, hits mostly inhibitors; actives 0.66% (n = 230,000); note: % is set by controls: 0 for no effect and ±100 for the full control effect; nearly all actives have a fitted effect of over 60% in size
Target sequence (Q9Y468 whole entry, looked up): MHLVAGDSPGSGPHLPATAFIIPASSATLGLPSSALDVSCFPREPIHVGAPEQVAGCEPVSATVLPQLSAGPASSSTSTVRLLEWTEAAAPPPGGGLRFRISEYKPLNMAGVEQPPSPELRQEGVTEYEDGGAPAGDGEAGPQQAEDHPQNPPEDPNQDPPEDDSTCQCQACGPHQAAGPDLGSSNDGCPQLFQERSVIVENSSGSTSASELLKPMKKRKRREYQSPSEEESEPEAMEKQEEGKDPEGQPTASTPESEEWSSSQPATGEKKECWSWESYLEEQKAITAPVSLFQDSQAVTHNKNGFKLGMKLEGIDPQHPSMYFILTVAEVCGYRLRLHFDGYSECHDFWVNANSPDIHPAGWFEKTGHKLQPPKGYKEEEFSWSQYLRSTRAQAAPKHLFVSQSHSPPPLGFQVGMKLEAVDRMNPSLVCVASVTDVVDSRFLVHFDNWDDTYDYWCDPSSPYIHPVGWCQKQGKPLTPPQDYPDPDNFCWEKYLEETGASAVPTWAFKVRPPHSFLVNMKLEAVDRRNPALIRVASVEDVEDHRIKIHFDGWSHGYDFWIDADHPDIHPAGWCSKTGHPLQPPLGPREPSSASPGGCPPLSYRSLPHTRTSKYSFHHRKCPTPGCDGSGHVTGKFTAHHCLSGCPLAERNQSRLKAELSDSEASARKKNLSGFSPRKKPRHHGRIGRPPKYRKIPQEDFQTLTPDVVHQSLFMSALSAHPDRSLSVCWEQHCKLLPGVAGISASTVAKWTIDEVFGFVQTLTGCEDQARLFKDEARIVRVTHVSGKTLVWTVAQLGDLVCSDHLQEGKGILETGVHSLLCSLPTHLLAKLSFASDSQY
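Displacement of a biotinylated histone H3(1-15) peptide monomethylated at Lys9 (75 nM) from L3MBTL1 (50 nM) was measured by AlphaScreen after a 30 min room-temperature compound incubation; cefsulodin titration served as intraplate control.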
* hit, by the source's call; ? = inconclusive; / = no result shown; [ ] = remark or other dose. Calls come from the whole dose curve; as a rule, active = well fitted curve in the direction sought with a large enough effect; inconclusive = small, poorly fitted or top-dose-only effect, or another doubt; inactive = no such curve, though single readings can be large; an effect the other way counts as inactive or inconclusive. Potency is the fitted concentration of half-maximal effect.

SMILES	Sfp inh	HP1b chromo inh	BAZ2B inh	JMJD2A Tudor	G9a inh	L3MBTL1 block
O=C(Nc1nc(-c2ccccc2)cs1)c1cccc([N+](=O)[O-])c1C(=O)O	6.5%	34.0%	2.3%	-20.8%	50.1µM*	-5.8%
CSc1cc(SC)ncn1	/	19.8%	/	-9.0%	/	/
CC(C)(C)C(=O)COC(=O)CNC(=O)c1ccc(Oc2ccccc2)cc1	41.2%	26.9%	-16.6%	-13.0%	-17.1%	/
CCOc1cccc(C(=O)NC(=S)Nc2ccc3c(c2)OCCO3)c1	0.8%	?	?	?	39.8µM*	/
O=S(=O)(NCc1ccccc1)c1cccs1	10.5%	-12.1%	4.9%	?	14.1%	/
Cc1ccccc1NC(=S)NC(NC(=O)c1ccco1)C(Cl)(Cl)Cl (stereo not drawn)	-6.0%	24.4%	-0.7%	-27.8%	?	28.8%
COc1cc(C2C(C#N)=C(N)Oc3cc(N)ccc32)cc(OC)c1OC (stereo not drawn)	-14.6%	17.4%	-1.6%	-25.7%	?	-13.6%
CC1(C)CC(=O)C(/C=N/c2ncccc2C(=O)O)=C(O)C1	-8.2%	44.2%	6.2%	0.0%	50.1µM*	/
COc1cccc(CNC(=O)CCc2c(C)nc3c(c2C)c(=O)n(C)c(=O)n3C)c1	/	17.1%	?	-11.4%	-36.1%[59 µM]	/
Cc1ccc(C)c2[nH]c(=O)c(CN(Cc3cccs3)C(=S)NCc3ccco3)cc12	-17.2%	0.3%	-1.3%	-23.3%	0.4%[59 µM]	-10.4%
Cc1ccc(C)c(NS(=O)(=O)c2ccc(OCC(=O)NCC3CCCO3)cc2)c1 (stereo not drawn)	13.6%	26.2%	-11.9%	0.7%	-9.9%	1.1%
COc1ccc(N2CCN(Cc3nc4c(c(=O)[nH]c(=O)n4C)n3CC(C)C)CC2)cc1	/	28.9%	-38.3%	-19.2%	25.1µM*	/
COC(=O)c1sc2cccc(F)c2c1S(=O)(=O)Nc1ccc(N(C)C)cc1	/	-12.4%	?	?	11.2µM*	/
CCOc1ccc2ccccc2c1/C=N/NC(=O)CNC(=O)c1ccccc1O	9.7%	4.0%	-4.0%	-15.0%	-4.5%	/
Cc1c(C(=O)O)cccc1-c1ccc(C=O)o1	-16.4%	5.1%	-9.9%	-30.7%	?	?
COc1ccc(N2CCN(C(c3cccs3)C(C)NC(=O)C(=O)N3CCCCC3)CC2)cc1 (stereo not drawn)	3.0%	0.9%	-35.3%	-30.6%	50.1µM*	/
COc1ccc(CCC(=O)Nc2ccc(C)c([N+](=O)[O-])c2)cc1	?	-25.7%	?	?	10µM*	-20.5%
COCCNC(=S)N(CCc1c(C)[nH]c2ccc(OC)cc12)Cc1ccco1	7.1%	?	?	?	50.1µM*	/
COC(=O)c1c(NC(=O)CN2CCC3(O)CCCCC3C2c2ccc(OC)cc2OC)sc(C)c1C (stereo not drawn)	20µM*	?	-19.6%	?	28.2µM*	-18.7%
CCc1ccc(NC(=O)CN2CCN(c3ccc(OC)cc3)CC2)cc1	/	-13.2%	/	?	/	/
CN(C)/C=C1/C(=O)N(c2ccc([N+](=O)[O-])cc2)N=C1c1ccccc1	-1.8%	/	-33.9%	/	?	-3.4%
O=C(Nc1ccccc1N1CCN(C(=O)c2ccc(Cl)cc2)CC1)c1cccc(F)c1	5.2%	28.3%	-9.8%	-11.0%	19.3%	/
CC(C)(CC(=O)O)CC(=O)Nc1ccccc1Oc1ccccc1	8.8%	30.5%	-1.8%	-5.4%	-0.2%	-4.7%
COc1cccc(-n2nnc3c(sc4nc(C)cc(C)c43)c2=O)c1	/	14.6%	-0.5%	-10.7%	-21.6%[59 µM]	/
O=C(/C=C/c1ccco1)N1CCc2ccccc21	?	7.2%	/	-18.4%	39.8µM*	-26.8%
SMILES	Sfp inh	HP1b chromo inh	BAZ2B inh	JMJD2A Tudor	G9a inh	L3MBTL1 block
COc1ccc(/C(O)=C2/C(=O)C(=O)N(CCCN(C)C)C2c2cccc(Cl)c2)cc1OC (stereo not drawn)	17.0%	34.1%	-2.6%	-24.5%[57.1 µM]	?	4.2%
CC(=O)c1ccc(N2CCN(c3ncccn3)CC2)c([N+](=O)[O-])c1	-10.9%	-3.7%	-29.5%	-23.6%	-9.2%	/
Cc1ccc(C(=O)C(NC(=O)c2ccco2)Nc2sc3c(c2C(N)=O)CCCC3)cc1 (stereo not drawn)	79.4µM*	/	?	/	12.6µM*	-9.3%
COc1ccc(NC2=C3CCCC=C3N(c3ccc(OC)cc3)C2=O)cc1	-5.4%	5.7%	-32.3%	?	39.8µM*	/
CC(OC(=O)c1cccc(-n2cnnn2)c1)C(=O)Nc1ccc(F)c(F)c1F (stereo not drawn)	/	57.7%	/	7.2%	/	/
COc1ccc(C(=O)NCCS(=O)(=O)NC2CCCC2)cc1	/	32.1%	8.6%	-10.8%	-17.9%	-2.5%
O=C1CSC(c2ccccc2[N+](=O)[O-])N1c1ccc(O)cc1 (stereo not drawn)	50.1µM*	10.3%	-12.7%	-1.4%	?	/
CN(C(=O)c1ccncc1)c1nnc(-c2ccccn2)s1	7.8%	16.3%	56.2µM*	-27.7%	-4.0%[12.7 µM]	/
Clc1cc(NCc2cccs2)ccc1N1CCOCC1	-5.9%	-22.6%	50.1µM*	?	11.2µM*	-6.2%
O=C(NC1CCCCC1)N(CCN1CCCC1)Cc1cc2cc3c(cc2[nH]c1=O)OCCO3	-2.5%	17.4%	7.7%	-29.1%	39.8µM*	-1.4%
COC(=O)c1ccc(CC(=O)c2c(C)cc(O)cc2O)o1	39.8µM*	13.4%	?	?	44.7µM*	?
CN(C)c1ccc(N2CN=C3SCC(=O)N3C2)cc1	?	56.2µM*	25.1µM*	50.1µM*	?	-66.8%
O=C(O)c1nccnc1C(=O)Nc1ccc(Cl)cn1	11.1%	7.4%[57 µM]	?	?	44.7µM*	/
O=C(/C=C/c1ccco1)N1CCC(Cc2ccccc2)CC1	?	-38.5%	50.1µM*	50.1µM*	31.6µM*	-27.2%
COc1cccc(C(=O)COC(=O)CCCC(=O)NC2CCCCC2)c1	-2.3%	26.6%	-1.8%	-4.4%	20.2%	/
COC(=O)c1cc2oc(C)cc2n1CC(=O)Nc1ccc(C(C)C)cc1	/	7.6%	-13.8%	-28.4%	-43.8%[59 µM]	/
OCCN(Cc1ccccc1)Cc1ccccc1O	-13.2%	79.4µM*	56.2µM*	?	10µM*	-1.4%
